Screening results (PubChem BioAssay)
KDM5B inhibitor: KDM5B demethylase inhibition; Q9UGL1; KDM5B demethylase, FDH-coupled NADH fluorescence (FDH is formaldehyde dehydrogenase); Potency, µM (doses to about 57.7 µM), hits mostly inhibitors; 220,000 tested, 2.6% active; AID 1347165; active means well fitted inhibition curve with a large enough effect; further: 0% is about no effect; nearly all actives have a fitted effect of over 70% in size
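KDM5BΔAP (200 nM final) in 50 mM HEPES pH 7.5, 0.01% Tween-20 was preincubated 10 min at RT with compound over a concentration range. Substrate mix (H3K4me3 12.5 µM, α-KG 25 µM, Fe²⁺, ascorbate, NAD⁺, FDH) was added, and NADH fluorescence change over 30 min gave dose-response curves.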
An asterisk follows results filed as active; i = inactive. This is one part of a sample in which hits are shown more often than they occur. Potency means the concentration at half of the fitted maximal effect.

SMILES	KDM5B inhibitor
COCCNC(=O)c1nc(-c2ccc(F)cc2)c2cnccn12	31.6µM*
Cc1ccc(CNC(=O)c2nc(-c3nn(-c4ccc(F)cc4)c(=O)n(C)c3=O)no2)o1	i
O=C(c1cccnc1)N1CCC(c2nnc3n2C(C(=O)N2CCN(c4ncccn4)CC2)CC3)CC1 (stereo not given)	i
CC1CCN(C(=O)C2CCCN(C(=O)c3ccc4cc[nH]c4c3)C2)CC1 (stereo not given)	i
Cc1cc(-c2ccccc2)cc(-c2ccccc2)n1	i
CCCCN1CCc2[nH]cnc2C1c1cc(C)ccc1F (stereo not given)	i
COCCNC(=O)c1nc(-c2ccccc2OC)c2ccccn12	i
Cc1oc2cc(OS(C)(=O)=O)ccc2c(=O)c1-c1ccc(Br)cc1	i
O=c1cc(-c2ccncc2)oc2c(-c3cccc(CO)c3)nccc12	35.5µM*
Cc1nc(-c2ccccn2)n[nH]1	i
COc1ccccc1C(=O)Nc1c(-c2ccccc2)nc2ccccn12	i
CCc1ccc(C2=C(C)C(=NCC(=O)NCc3ccc(OC)cc3)NS2(=O)=O)cc1	i
CN(C)S(=O)(=O)N1CCC(Oc2ccc(C(=O)NCCc3ccncc3)cc2)CC1	i
COc1ccc(C(=O)NC2CCN(c3nc4ncccc4o3)CC2)cc1	22.4µM*
Cc1ccc(CNC(=O)c2nc(SCc3ccccc3F)ncc2Cl)cc1	i
O=C(COc1ccc(F)cc1)Nc1ccc(-c2nnc3n2CCCC3)cc1	i
CCC(=O)Nc1c(S(=O)(=O)c2ccc(OC)cc2)c(C)c(C)n1C(C)C	i
CN1CCC(NC(=O)C2(C)CCc3cnc(N4CCOCC4)nc32)CC1 (stereo not given)	35.5µM*
COc1cccc(-c2noc(-c3ccc(NCCCSC)nc3)n2)c1OC	28.2µM*
C[C@H](NC(=O)Cn1ccc2ccc(OCc3ccccc3)cc21)C(=O)O	i
NCc1ccc(CN2CCc3ccccc32)cc1	i
Cc1ccsc1C(=O)NCc1ccncc1	i
O=C1[C@@H]2C[C@@H](CN2Cc2ccc3c(c2)OCO3)Oc2ccccc2N1CC1CC1	i
CCCCNC(=O)N1CCN(C(=O)Cc2c[nH]c3ccccc23)CC1	i
Cc1ccc(Nc2nc(CN3CCN(S(=O)(=O)c4cc(C)ccc4C)CC3)cs2)cc1	i
SMILES	KDM5B inhibitor
COc1ccc(C(=O)N2CCC3(CC2)NCCc2c3[nH]c3ccccc23)cc1	i
COc1cccc(CN2CCNc3cnc(-c4ccccc4)cc3C2)c1	35.5µM*
O=C(CSc1nc2ccccc2c(=O)n1-c1ncn[nH]1)Nc1ccccc1	i
CC1=C(C(=O)N2CCCCC2)C(c2ccc(N(C)C)cc2)C2=C(CC(C)(C)CC2=O)N1 (stereo not given)	i
Cc1cc(C(=O)N[C@H](C)c2c(-c3ccc(Cl)cc3)noc2C(=O)O)c(C)o1	28.2µM*
CN1C[C@@H](NC(=O)c2cccnc2)C[C@H]1c1nc(-c2cccnc2)no1	i
Cc1cccc(CNC(=O)c2c(C)noc2-c2cccs2)c1	28.2µM*
CN1CCN(C(CNC(=O)c2cc(-c3ccccc3)on2)c2cccs2)CC1 (stereo not given)	i
Cc1cc2oc(C(=O)N3CCOC34CCN(C)CC4)cc(=O)c2cc1C	i
CCCCC(CC)C(=O)Nc1c(CC)cccc1CC (stereo not given)	i
O=C(NCc1ccco1)c1ccc(Cn2ccn3nc4c(c3c2=O)CCCC4)cc1	i
Cc1cccc(NC(=O)Cc2nc(-c3c(N)n(Cc4ccccc4)c(=O)n(C)c3=O)cs2)c1	i
COc1cccc(-c2ccnc3nc(C4CCC4)nn23)c1	28.2µM*
CN(C)Cc1nnc(C2CCCN(C(=O)c3cccc(N(C)C)c3)C2)n1C (stereo not given)	i
O=C(Nc1ccc(C(=O)N2CCCC2)cc1)c1cccc(C(F)(F)F)c1	i
CN(C)C(=O)CNC(=O)c1nn(C)c(=O)c2ccccc12	i
Cc1cn2c(=O)c(S(=O)(=O)Nc3ccc(Br)cc3)c(C)nc2s1	i
Cn1ccnc1CN1CCC2(CC1)OC(=O)N(Cc1ccccc1F)C2(C)c1ccccc1 (stereo not given)	i
CCc1ccc(-c2nc(SCC(=O)NCC3CCCO3)c(-c3ccc(F)cc3)[nH]2)cc1 (stereo not given)	i
Cc1ccc2[nH]cc(CCNC(=O)c3c(F)cccc3F)c2c1	i
CN(CCNC(=O)c1cccnc1N1CC2CC(C1)[C@H]1CCCC(=O)N1C2)C1CCCCC1 (stereo not given in full)	31.6µM*
Cc1cc(C)cc(C(=O)NCCC23CC4CC(CC(C4)C2)C3)c1	i
CC(C)C(NC(=O)C1CCC1)C(=O)N1CCN(c2ccccn2)CC1 (stereo not given)	22.4µM*
O=C(Nc1ccc(Cl)cc1Cl)c1ccc2cc[nH]c2n1	89.1µM*
O=C(COc1ccc(Cl)cc1)NCCc1csc(-c2ccncc2)n1	i
Cc1ccc(NC(=O)Cn2cnnc2C#N)cc1C	i
c1cc(CN2CCOCC2)cc(-c2cnn3ccccc23)c1	31.6µM*
COc1ccc(C(=O)N2CCC3(CC2)c2[nH]c4ccccc4c2CCN3C)c(OC)n1	i
CCN(C(=O)c1cc(=O)c2cc(C)ccc2o1)c1ccccc1	i
